Rows were chosen to be rich in hits. Some 10% of all compounds tested hit in one or more screens of this group.
KinaseGlo FLuc: Counterscreen for Luciferase (Kinase-Glo TM) Inhibition | Potency, µM (top dose mostly 38.3 µM), for the others: top-dose activity change, negative = inhibition, actives largely listed as inhibitors | 200,000 tested, 0.28% active | Kinase-Glo luciferase, ATP luminescence, 8 min | Luciferin 4-monooxygenase (Photuris pensylvanica), Q27757; active = well fitted inhibition curve with a large enough effect; inconclusive = small, poorly fitted or top-dose-only effect; also: potency is read from the fitted curve at half-maximal effect; nearly all actives have a fitted effect of over 60% in size
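Substrate mix (final 50 mM imidazole pH 7.2, 50 mM KCl, 7 mM MgCl2, 10 uM ATP, 0.01% Tween 20, 0.05% BSA) plus pin-tool compound, then Kinase-Glo detection mix; 8 min ambient, luminescence read.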
IMPase cell inh: qHTS Assay for Identifying the Cell-Membrane Permeable IMPase Inhibitors. 120,000 tested, under 10 active. inhibition (IP1 accumulation), % at 46.1 µM. CHO-M1 cells, IP1 accumulation, HTRF TR-FRET ratio. AID 901, 2007; active = well fitted curve in the direction sought with a large enough effect in the signal ratio, not every such curve was filed as active; inconclusive = small, poorly fitted or top-dose-only effect, or a change in a side signal; inactive = no such curve, though single readings can be large or run the other way; the % refers to the signal ratio;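 also: cells stimulated with carbachol in lithium chloride buffer; plate controls were DMSO basal wells for no effect and reference inhibitor wells for full effect; higher means more IMPase inhibition seen as more IP1 and lower FRET ratio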
Target sequence (P97697 whole entry, looked up): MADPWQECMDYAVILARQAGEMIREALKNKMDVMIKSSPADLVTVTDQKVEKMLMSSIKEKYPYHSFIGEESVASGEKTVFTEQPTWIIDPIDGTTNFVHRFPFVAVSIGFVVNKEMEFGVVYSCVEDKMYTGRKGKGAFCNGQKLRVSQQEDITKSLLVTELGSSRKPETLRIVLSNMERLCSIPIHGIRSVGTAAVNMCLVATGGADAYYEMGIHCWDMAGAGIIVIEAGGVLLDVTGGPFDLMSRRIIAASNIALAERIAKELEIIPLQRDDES
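CHO-M1, 2000 cells/well, cultured 16–30 h; cpd up to 46 uM; carbachol (50 uM solution, stimulation buffer w/ 50 mM LiCl, pH 7.4), 30 min 37C; IP-One TR-FRET, 10 min RT; Ex 320/Em 665, 620; Hill-fit AC50.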
LMNA splice mod: qHTS Assay for Modulators of Lamin A Splicing; 200,000 tested, 0.01% active; HeLa LMNA splicing GFP/RFP minigene ratio, 48 h; Potency, µM (doses to about 46.1 µM), without a hit: at the top dose ratio change, negative = inhibition, actives largely listed as inhibitors; active = well fitted inhibition curve with a large enough effect in the signal ratio, with a control signal flat, not every such curve was filed as active; inconclusive = small, poorly fitted or top-dose-only effect, or effect the other way, or a change in a side signal; the % refers to the signal ratio; also: potency is read from the fitted curve at half-maximal effect
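S3 HeLa stable clones carrying a lamin A-EGFP splicing minigene plus DsRed2 were seeded at 600 cells/well in Opti-MEM with 2% FBS, pin-dosed and incubated 48 h at 37°C. Acumen cytometry (488 nm) gave the GFP/RFP total-intensity ratio.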
HPGD block: qHTS Assay for Inhibitors of HPGD (15-Hydroxyprostaglandin Dehydrogenase) | purified HPGD, NADH fluorescence kinetic, PGE2 substrate | 150,000 tested, 4.3% active | Potency, µM, for inactives: at the top dose activity change, negative = inhibition, actives largely listed as inhibitors | 15-hydroxyprostaglandin dehydrogenase [NAD(+)] (Homo sapiens), P15428; also: potency is read from the fitted curve at half-maximal effect
Target sequence (P15428 whole entry, looked up): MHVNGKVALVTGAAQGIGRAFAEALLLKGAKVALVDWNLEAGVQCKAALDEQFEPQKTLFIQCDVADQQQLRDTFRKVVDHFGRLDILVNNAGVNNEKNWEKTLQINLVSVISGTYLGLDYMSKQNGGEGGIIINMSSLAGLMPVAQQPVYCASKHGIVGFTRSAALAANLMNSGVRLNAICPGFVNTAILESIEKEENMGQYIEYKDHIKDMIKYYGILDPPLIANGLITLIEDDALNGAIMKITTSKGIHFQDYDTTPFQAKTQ
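20 nM HPGD preincubated 15 min at room temperature with compound in 50 mM Tris-HCl pH 8, 0.01% Tween 20. Started with 1 mM NAD+ and 30 uM prostaglandin E2; NADH fluorescence (360/450 nm) read 5 times over 30-s intervals, last minus first.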
ALDH1A1 inh: qHTS Assay for Inhibitors of Aldehyde Dehydrogenase 1 (ALDH1A1); Aldehyde dehydrogenase 1A1 (Homo sapiens), P00352; Purified ALDH1A1, NADH fluorescence, propionaldehyde substrate; Potency, µM (series often up to 75.3 µM), for inactives: at the highest dose activity, negative = inhibition, usual class: inhibitors; 220,000 tested, 7.3% active; AID 1030, 2008;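 also: potency is read from the fitted curve at half-maximal effect; plate controls were no enzyme wells and a reference inhibitor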
PNC inhibitor: High Content Assay for Compounds that inhibit the Assembly of the Perinucleolar Compartment | 140,000 tested, 3.1% active | AID 2417, 2010 | PC3M PTB-GFP, PNC prevalence imaging, 16 h; stronger effect = lower value | activity change (PNC), negative = inhibition, % at 10 µM;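 active = readout at or below -70, meaning at least 70% loss of cells showing the perinucleolar compartment, a nuclear body marking cancer cells; inconclusive = readout between -30 and a set limit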;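 also: plate controls were DMSO wells for no effect and camptothecin positive control wells for full effect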
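Compounds are pinned in duplicate onto adhered PC3M cells stably expressing GFP-tagged PTB and incubated 16 h at 37 C. Cells are then fixed, nuclei stained with Hoechst, and PNC-positive cells counted.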
Numbers without * were called inactive; ? = inconclusive; . = not tested or not shown; [ ] = remark or other dose. Unless noted, calls follow the shape of the dose curve; as a rule, active = well fitted inhibition curve with a large enough effect (not every such curve was filed as active); inconclusive = small, poorly fitted or top-dose-only effect, or another doubt; inactive = no such curve, though single readings can be large or run the other way. Unless noted, % is scaled to controls: 0 for no effect and ±100 for the full control effect.

SMILES	KinaseGlo FLuc	IMPase cell inh	LMNA splice mod	HPGD block	ALDH1A1 inh	PNC inhibitor
Cc1cc[n+](-c2[nH]c(=O)sc2/C=N/N=C(\[O-])CCn2c3ccccc3c3ccccc32)cc1	.	.	.	.	-9%	.
CC(=O)Nc1ccc(S(=O)(=O)NCc2ccc(C)cc2)cc1	-5%	0	?	-15%	-8%	-110*
COc1ccc(Nc2nnc(SCC(=O)c3cc(C)n(CC4CCCO4)c3C)s2)cc1 (stereo not given)	-3%	8	?	-26%	6.3µM*	23
Cc1cc(C)c(C(=O)COC(=O)c2cccc(S(=O)(=O)NCc3ccccc3)c2)cc1C	0%	.	-17%	-23%	7%	11
CCOc1cc(CNC(=O)c2ccc3nc(CCc4ccccc4)oc3c2)ccc1OC	.	.	-13%[46 µM]	.	.	.
Cc1ccc(C(=O)N/N=C/c2cn(Cc3ccccc3)c3ccccc23)cn1	.	.	.	.	13µM*	.
N#CC(C#N)=C1C=CC=CN1/C(=C\c1ccco1)C(=O)c1ccc(Cl)cc1	3%	4	?	20µM*	-7%	?
CCOc1ccc(/C=C/C(=O)c2cccs2)cc1	14µM*	3	.	?	?	.
C[N+]1(NCC[N@@+]2(C)CCc3ccccc3C2)CCCCC1	-1%[7.66 µM]	.	.	-9%	17%[13.5 µM]	.
O=C(O)CCN1C(=O)C(=C2CCCCCC2)SC1=S	1%	-11	20%	-12%	?	?
O=C(OCC(F)(F)F)[C@H](O)[C@@H](O)C(=O)OCC(F)(F)F	3%	.	.	-5%	0%	.
C/C(=N/NC(=O)CNC(=O)c1ccccn1)c1ccccc1	1%	.	-2%	?	14µM*	?
CCN(CC)CCCCC1CCN(CC(=O)N2c3ccccc3C(=O)Nc3cccnc32)CC1	1%	.	.	-14%	2%	.
Cc1cccc(/C(N)=N/OC(=O)c2ccc(F)cc2)c1	11µM*	.	-3%	-20%	9%	22
O=C1CSc2ccc(C(=O)Nc3cccc(S(=O)(=O)Nc4ccc(Br)cc4)c3)cc2N1	0%	.	?	.	10µM*	.
O=c1[nH]c2[nH]c(=S)[nH]c(=S)c2[nH]1	-2%[7.66 µM]	.	.	3.5µM*	?	.
Brc1ccc(-c2nnc(-c3ccccc3)c(N3CCSCC3)n2)cc1	0%	4	-3%	-17%	-6%	8
CCCCOc1ccccc1NC(=O)CC1Nc2ccccc2NC1=O (stereo not given)	3%	-3	6%	-7%	14µM*	13
COc1ccc(C/C(C)=N/NC(=S)Nc2ccc(C)c(C)c2)cc1	.	3	-8%	.	24µM*	-12
CN(Cc1ccccc1)Cc1nc2c([nH]1)c(=O)n(C)c(=O)n2C	0%	1	-4%	-6%	-1%	-100*
N#C/C(C(=O)N1CCCC1)=C1/N=C(N)c2ccccc21	3%	.	-5%	-20%	?	?
Cc1cccc2cc(-c3nc4c(C)cccn4c3NCc3ccco3)c(=O)[nH]c12	-5%	2	-1%	2%	20µM*	15
COc1ccc(S(=O)(=O)N(CCc2ccccc2)CC(=O)N/N=C/c2ccc3c(c2)OCO3)cc1	-4%	.	?	22µM*	?	55
CC1(C)NC(C)(C)c2nonc2/C1=N\O	-2%	10	2%	-4%	13µM*	22
O=C1C2=C(Nc3cc([N+](=O)[O-])ccc3N2)O[C@@H]1c1ccc([C@H]2OC3=C(Nc4ccc([N+](=O)[O-])cc4N3)C2=O)cc1	-5%[7.66 µM]	.	.	-8%	?	.
